About 2,100 (3.2%) of roughly 65,000 compounds showed an effect of 50% or more. The median lay at about -52%. Many of the other results were omitted from the sample, so strong results are more common in it than they were.

The test system of the test is Plasmodium falciparum. The test can be described thus: Screen against P. falciparum Asexual Blood Stage (ABS), at 5uM. The class given is functional, Dd2. The conditions noted are these: tested at 5 uM.
`c1ccc(-c2ncc3c(n2)C2(CCN(CC4CC4)C2)COC3)cc1` (stereo not given): the INHIBITION was 32%.
As to `CC(C)c1nccc([C@@H]2C[C@@H]3CCN(Cc4ccco4)C[C@H]3O2)n1`, the INHIBITION is given as -12.5%.
The same measure for `CCCN1CCC[C@]2(CCC(=O)N2Cc2ccncc2)[C@H]1CC`: -97.5%; for `COc1ccc(CNC(C)Cn2cccn2)c(OC)c1OC` (stereo not given): -37.6%.
As for `CN(CCc1cccc2ccccc12)Cc1nc(N)nc(N(C)C)n1`, the figure is 92.2%; as for `C[C@@H]1C[C@@H]2CCN(Cc3nccs3)C[C@H]2O1`, -26.9%.
Turning to `COc1cccc(Nc2nc(N3CCCC3)nc3c2CNCC3)c1`, the INHIBITION turned out to be 85.7%.
The same measure for `CCn1cc(CN2CCCCC2CCn2ccnc2C)cc1C#N` (stereo not given): 78.2%; for `Cc1cnn(CC(C)NCc2ccc(C#N)cc2F)c1` (stereo not given): -84.2%.
As for `FC1(F)CCNCC12CCN(c1ncccn1)C2` (stereo not given), the figure is 19.8%.
The same measure for `CC(C)c1nc(C2CCCNC2)no1` (stereo not given): -62.1%; for `Cc1ccc(CN2CC[C@H]3[C@H]2CC(=O)N3c2cccnc2)o1`: -38.1%; for `CCN(CC)CCNS(=O)(=O)c1cccc(CSC)c1`: 83.4%.
For the compound `Cc1cn2nc(N3CCCC3CC(C)(C)C)sc2n1` (stereo not given), the INHIBITION is 71.6%.
Turning to `CCC(CO)N(Cc1cccc(O)c1)Cc1ccccc1C` (stereo not given), the INHIBITION is on record as 75.2%.
Consider `CN(Cc1cncnc1)[C@H]1CN(Cc2ccco2)[C@@H]2CCCO[C@@H]21`, for which the INHIBITION is recorded as -96.6%.
`CNC(=O)C1CCC2(CCNCC2)C1` (stereo not given): the INHIBITION is -92%.
Regarding `Cc1ccc(CN2C[C@@H](OCc3ccccn3)[C@H]3COC[C@H]32)o1`, the INHIBITION is on record as -72.9%.
Consider `CC(C)NC(=O)[C@@H]1CC[C@@H]2[C@@H](CCN2Cc2cn(C)c3ccccc23)O1`, for which the INHIBITION turned out to be 77.6%.
The same measure for `Cc1ccnc(CC(C)N(C)Cc2ccc3c(c2)CCO3)c1` (stereo not given): -33.2%; for `COc1cc(CNCCNC(=O)c2ccc(O)cc2)ccc1SC`: 26.9%.
As for `Cc1noc(C)c1C(=O)N1CCC2(CC1)c1nc[nH]c1CCN2C`, the figure is -42.4%; as for `Cc1c(C2SCC(=O)Nc3c2c(O)nn3C2CCCCC2)cnn1C` (stereo not given), -53.5%.
The same measure for `COc1ccc(C(=O)N2CCOC3(CNCCOC3)C2)c(OC)n1` (stereo not given): -97.3%; for `c1cncc(CO[C@H]2CO[C@@]3(CCN(Cc4ccoc4)C3)C2)c1`: 23.3%; for `Cc1cccc(N2CCN(C(=O)CCc3c(C)noc3Cl)CC2)c1`: 86.3%.
Consider `Cc1cccc(CN2C[C@@H]3OCCN(c4cnccn4)[C@@H]3C2)n1`, for which the INHIBITION was 4.89%.
As for `O=C1N(Cc2cccnc2)C[C@H]2CN(C3CCOCC3)CCN12`, the figure is -55.6%; as for `CO[C@H]1COCCN(Cc2c[nH]c3ccccc23)C1`, -48.4%.
As for `CN(CCc1ccccc1)Cc1nc2c(cnn2C)c(=O)[nH]1`, the figure is -38.8%; as for `CCO[C@@H]1CC[C@H]2[C@H]1OCCN2CC1CCC1`, -47.6%.
In the case of `CC(C)c1cc(N2CCC3(CC2)CN(C)CCN3C)ncn1`, the INHIBITION stood at -11.3%.
The same measure for `CS(=O)(=O)CCCNC1(c2cccc(Cl)c2)CCCC1`: 76%; for `COC(=O)CNC(=O)c1cn(Cc2ccccc2F)nn1`: -63.8%.
With `CCS(=O)(=O)N[C@@H]1CN(Cc2cc(C)on2)C[C@@H]2CCCO[C@@H]21`, the INHIBITION was -96%.
As for `CC(=O)N1CCN([C@@H]2CN(C(=O)Cc3ccccc3C)C[C@H]2O)CC1`, the figure is -146%.
As for `COCCO[C@H]1COCCN(C2CCN(C)CC2)C1`, the figure is -110%; as for `CC(C)c1nccc(C2(c3ccccc3Cl)CCNCC2)n1`, 83.4%.
The same measure for `CCN(CC)CCNC(=O)c1ccc(-n2ccc3ccccc32)s1`: 90.5%; for `CC(O)CN1CCC(CN(C)Cc2cc(F)cc3cccnc23)CC1` (stereo not given): 87.2%; for `O=C1[C@H]2CN(Cc3nccs3)C[C@H]2CN1c1cncnc1`: -64.4%.
For `CCOCCN1CCO[C@H]2[C@H](OCc3ccccn3)CC[C@@H]21`, the INHIBITION was -65.4%.
On to `CC(C)CCN1CCC2(CNS(=O)(=O)c3cccnc3O2)C1` (stereo not given), for which the INHIBITION was -5.49%.
In the case of `CC(Cn1ccnc1)NCc1ccc2nonc2c1` (stereo not given), the INHIBITION is listed as -108%.
As for `Cc1cnc(N2CC3(CCN(Cc4cccnc4)C3)C2)nc1`, the figure is 12.1%.
As for `CC(C)CCC(=O)N1C[C@H]2CCN[C@H]2C1`, the figure is -114%; as for `O=C1N(Cc2cccc(F)c2F)CCCC1(O)CNCC1CCCCC1` (stereo not given), 74.4%.
As for `CCc1[nH]c2c(CNc3nccc(N)n3)cc(F)cc2c1C`, the figure is 85.6%; as for `COC(=O)CCC(=O)NC(C)Cc1ccccc1Br` (stereo not given), -63.4%.
With `CCOCCNC1(c2ccc(Cl)cc2)CCOCC1`, the INHIBITION is 27.1%.
The same measure for `Cc1cn2c(n1)C(CNCC1=Cc3ccccc3OC1)CCC2` (stereo not given): 79%.
As for `Clc1ccccc1C1(c2ccnc(CC3CC3)n2)CCNCC1`, the figure is 87.8%; as for `COc1cc(F)ccc1C(C(=O)O)N(C)CCN1CCCC1` (stereo not given), 72.3%; as for `O=C(CC1CC1)N[C@@H]1CN(Cc2ccccn2)C[C@@H]2CCCO[C@@H]21`, -65.3%.
As for `CCn1cncc1CN1CCN(CC2(c3ccc(C)cc3)CC2)CC1`, the INHIBITION is reported as 70%.
The same measure for `CN1CCC(N(Cc2ccco2)S(=O)(=O)c2cc(Br)ccc2Br)CC1`: 76.2%; for `Cc1ccccc1CC(=O)N1C[C@@H]2CC[C@H]1CN(Cc1cccnc1)C2`: -11.4%; for `Cc1noc(C)c1CN1CCO[C@H]2CN(C3CCOCC3)C[C@H]21`: 3.95%.
As for `CC(C)c1nccc([C@H]2C[C@@H]3CCN(Cc4ccoc4)C[C@H]3O2)n1`, the figure is -81.1%.
As for `FC(F)(F)c1cc(-c2cccs2)nc(N2CCN3CCCC3C2)n1` (stereo not given), the figure is -47.6%; as for `Clc1ccc(C2(CNC3=NCCN3)CCCCC2)cc1`, 90.2%; as for `CN1CCCC(c2cccc(-c3cccc(F)c3)n2)C1` (stereo not given), 74%.
As for `c1ccc(NC[C@@H]2CCC[C@@H]3CN(c4ncccn4)C[C@@H]32)nc1`, the INHIBITION was 72.9%.
As for `CC(Cn1cccn1)NCC(=O)NC1CCOCC1` (stereo not given), the figure is -32.4%.
As for `c1ccc(NC[C@@H]2CCC[C@@H]3CN(Cc4csnn4)C[C@@H]32)nc1`, the figure is 62%; as for `CCC1CNCc2cc3c(OC)ccc(OC)c3nc2O1` (stereo not given), -11%; as for `CCOc1cccc(C(C)NC(=O)N2CCC3(CC2)OCCO3)c1` (stereo not given), -117%.
With `O=C(c1cnn2c1OCCC2)N1CCC2(CC1)OCCO2`, the INHIBITION is on record as -54.5%.
The same measure for `Cc1nc(NCCC23CCCN2CCC3)cc(C2CCCNC2)n1` (stereo not given): -29.1%; for `CO[C@@H]1CC[C@H]2[C@H]1OCCN2CC1CC1`: -30.3%.
As for `CCCN1CCN(Cc2nccn2CC)C(C)C1` (stereo not given), the figure is -101%; as for `CCOc1ccc(CNCCCn2ccnc2)cc1Cl`, 87.7%; as for `Cc1ccc(C(CCNCCCN(C)C)C2CCOC(C)(C)C2)cc1` (stereo not given), 83.6%.
The same measure for `c1cncc(-c2ccc3c(c2)CCC32CCNCC2)c1`: 86.9%; for `CC(C)c1ccc(CN2CCC3(CCCN(c4nncs4)C3)C2)cc1` (stereo not given): 73.6%; for `CO[C@@H]1CCN(S(=O)(=O)N(C)C)[C@@H]2CN(Cc3ccncc3)C[C@@H]21`: -53.3%.
With `Cc1ccc2c(c1)C(NC(C)C)CC21CCNCC1` (stereo not given), the INHIBITION was found to be -41.2%.
The same measure for `Cc1cccc2c1ccn2CC(=O)NC[C@@H]1CCCN2CCCC[C@H]12`: 70.9%; for `CC(NCC1(N(C)C)CCOCC1)c1ccc(Cl)cc1` (stereo not given): 74.6%.
The same measure for `O=C(c1ccnnc1)N1CCN2C[C@H](Oc3cccnc3)C[C@H]2C1`: 5.43%.
The same measure for `COc1ccc(CN2C[C@@H]3COC[C@@H](N4CCN(C)CC4)[C@@H]3C2)cc1`: 73.9%; for `COc1ccc(-c2ccoc2)cc1CNC1CCCC1`: 70.2%.
For `Cc1cc(C)c(CNc2cnc3ccccc3n2)c(=O)[nH]1`, the INHIBITION is reported as 12.9%.
The same measure for `CCCN1C[C@@H]2CC[C@H]1CN(C(=O)Cn1c(C)cc(C)nc1=O)C2`: -79.2%; for `COCCN1CCN(Cc2ccco2)Cc2ccc(C)nc21`: -85%; for `COc1ccccc1OCCN(C)c1cc(C)nc(N)n1`: 70.2%.
The same measure for `Cn1cc(CN2C[C@H]3CCC[C@@]3(COc3ccccn3)C2)cn1`: 66.1%; for `Cc1[nH]c2ccc(CNC3CCN(Cc4ccccn4)CC3)cc2c1C`: 93.6%; for `COc1cccc(S(=O)(=O)N2C[C@@H](N(C)C)[C@H](C(C)C)C2)c1`: 72.2%.
As for `CN(C)[C@H]1CCCCN(C(=O)c2cccc(-c3cccc(F)c3)c2)C1`, the figure is 73.3%; as for `CC(C)NC(=O)[C@H]1C[C@@H]2[C@@H](C1)OCCN2Cc1ccncc1`, -82%; as for `CN1C[C@H](NC(=O)c2cscn2)[C@@H]2OCCC[C@@H]21`, -18.5%.
On to `CC(O)CN1CCC(CNCc2cccc(C(F)(F)F)c2)CC1` (stereo not given), for which the INHIBITION turned out to be 83.1%.
As for `CCc1nnc(C(C)N2CCCN(C(=O)Oc3ccccc3)CC2)o1` (stereo not given), the figure is -87.2%; as for `O=C1N(CCc2ccccc2)CCCC1(O)CNCc1ccc(F)cc1` (stereo not given), 78.1%; as for `Cc1noc([C@]23COC[C@H]2CN(C(C)C)C3)n1`, -38.3%.
The same measure for `NC(=O)CN1CCC(Nc2ccnc3ccc(Cl)cc23)CC1`: 94.4%; for `Cn1c(CCN2CCN(c3ccc(O)cc3)CC2)nc2ccccc21`: -128%; for `Cc1nc(-c2cc(Cl)c3c(c2)CC(CN)O3)c[nH]1` (stereo not given): 83.7%.
The same measure for `CC(C)Oc1ccc(C(O)CNCc2ccccc2C(F)(F)F)cc1` (stereo not given): 83.2%.

For the origin of these results see ChEMBL document CHEMBL4513216, “Probing the Open Global Health Chemical Diversity Library for Multistage-Active Starting Points for Next-Generation Antimalarials” (ACS Infect Dis, 2020).
